In the library only some 1.7% were active in any assay of this set; here they are far more common.
TRPML1 blocker: inhibitors of human TRPML1 channel | 0.02% of 390,000 active | activity change, negative = inhibition, % (no concentration beside the values) | AID 624415 | Q9GZU1 | TRPML1-inducible cells, Ca2+ dye fluorescence, FDSS; hits give low values; inhibition of EC80 agonist-evoked calcium signal; in the data active means activity change below about -50%;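 further: stimulus is agonist 54-4 at its EC80 concentration; on the % scale 0 is the no-effect control and ±100 the full control effect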
Target sequence (Q9GZU1 whole entry, looked up): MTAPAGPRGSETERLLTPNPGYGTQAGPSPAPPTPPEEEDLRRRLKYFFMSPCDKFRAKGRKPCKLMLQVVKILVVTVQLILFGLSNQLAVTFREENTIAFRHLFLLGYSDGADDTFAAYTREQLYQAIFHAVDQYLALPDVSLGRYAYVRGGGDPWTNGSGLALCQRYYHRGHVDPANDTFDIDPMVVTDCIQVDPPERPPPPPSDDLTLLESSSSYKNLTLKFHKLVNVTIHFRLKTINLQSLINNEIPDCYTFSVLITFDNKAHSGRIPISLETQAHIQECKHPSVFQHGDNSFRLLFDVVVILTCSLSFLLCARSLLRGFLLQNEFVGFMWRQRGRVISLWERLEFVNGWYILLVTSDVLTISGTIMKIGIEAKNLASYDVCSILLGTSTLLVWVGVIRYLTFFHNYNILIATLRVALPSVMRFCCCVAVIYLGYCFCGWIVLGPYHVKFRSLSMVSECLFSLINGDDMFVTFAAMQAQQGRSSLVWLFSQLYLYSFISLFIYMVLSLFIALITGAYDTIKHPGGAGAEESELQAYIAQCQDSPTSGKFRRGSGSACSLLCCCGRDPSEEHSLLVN
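Calcium fluorescence in TRPML1-DL cells induced overnight with Tet: a 110 s read after compound pin addition, then a 110 s antagonist read after challenge with 54-4 at 4 uM final (EC80).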
TRPML1 agonist: activates the human TRPML1 channel. AID 624414. 0.12% of 410,000 active. TRPML1-expressing cells, Ca2+ dye fluorescence, FDSS. Q9GZU1. activation, % (test concentration not listed); in the data active means activation above about 50%; further: 0% is about no effect
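TRPML1-DL cells, Tet-induced overnight (~16 h, 37 degrees C), loaded 45-90 min at room temperature with Ca8 no-wash calcium dye plus quencher. FDSS fluorescence: 10 s baseline, compound pin-transfer, 110 s agonist read, then EC80 54-4 (4uM final) and 110 s antagonist read.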
hERG WT inh: blocks the wildtype human KCNH2 potassium channel; Q12809; U2OS, BacMam KCNH2, thallium flux FluxOr; hits give low values; activity change, % at 1.84 µM; 0.37% of 340,000 active;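 active means maximum activity change below -70%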; further: on the % scale 0 is the no-effect control and ±100 the full control effect
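U2OS cells transduced with wild-type KCNH2 virus are loaded with FluxOr dye for 45 min, and thallium flux is measured in kinetic reads before and after stimulation buffer. Rate constants are normalized to DMSO controls.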
TRHR PAM: TRH receptor (human) allosteric enhancement; P34981; TRHR cells, fluo-8 calcium fluorescence, EC20 TRH enhancement; enhancement, % at 2 µM; 0.66% of 360,000 active; in the data active means enhancement above about 30%; further: 0% is about no effect
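TRHR-expressing cells loaded with fluo-8 calcium dye were read kinetically (ex 480/em 530) during compound addition, then stimulated with an EC20 of TRH (10 nM final). Enhancement of the Gq-mediated intracellular calcium response was scored.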
KCNH2 3.1 block: KCNH2 3.1 (human) potassium channel inhibition | U2OS KCNH2 3.1, thallium flux FluxOr; hits give low values | activity change, % (tested at about 1.8 µM) | 0.95% of 340,000 active | AID 720553;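 active means maximum activity change below -70%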;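 further: thallium influx rate constant from kinetic fluorescence after stimulation buffer; on the % scale 0 is the no-effect control and ±100 the full control effect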
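We transduce U2OS cells with the mutant 3.1 virus, culture them overnight, load FluxOr with Red40 quencher for 45 min, then add stimulation buffer and read kinetically for 2 min to derive a normalized rate constant.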
TRHR ag: activates the human TRH receptor; P34981; TRHR cells, calcium flux fluo-8, FDSS agonist mode; activation, % at 2 µM; 0.18% of 360,000 active; in the data active means activation above about 30%; further: 0% is about no effect
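Agonist-mode FDSS calcium read (Ex 480/Em 530, 1 s cycles) in 1536-well TRHR cells with fluo-8 dye, after 10-cycle baseline and 23 nL compound addition; TRH at EC20 (10 nM final) added afterwards for the enhancer phase.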
The depositor's hits bear a star; u = inconclusive; x = no result given; ! = not confirmed by another sample.

SMILES | TRPML1 blocker | TRPML1 agonist | hERG WT inh | TRHR PAM | KCNH2 3.1 block | TRHR ag
COc1ccc(NC(=O)NCCCN2CCN(c3cc(C)ccc3C)CC2)cc1 | 0 | 0 | 39 | -3 | -92* | 0
O=S(=O)([O-])CCC[n+]1c(/C=C\Nc2ccccc2)oc2ccc(-c3ccccc3)cc21 | x | x | x | 27 | x | 118*
Cc1cc2c(s1)c1cnn(Cc3ccc(F)c(F)c3)c(=O)c1n2C | x | x | x | 1 | x | 0
O=C(N/N=C/CCc1ccccc1)c1ccc(CN2c3cccc4cccc(c34)S2(=O)=O)cc1 | 20 | 1 | 18 | 7 | -78* | 1
O=C(OCC(=O)N1CCOCC1)c1ccc(Br)cc1 | -17 | 1 | -130* | 1 | 10 | 0
Cc1ccc(S(=O)(=O)CC(CN2CCOCC2)N2CCOCC2)cc1 (centres undefined) | -5 | 2 | -3 | 7 | 3 | 1
CC(OC(=O)/C(C#N)=C/c1ccc(N(C)C)cc1)C(=O)N(C)c1ccccc1 (centres undefined) | -19 | u | -5 | 24 | -49 | 49*
COc1cc(CN2CCC(CO)(CCOc3ccccc3)CC2)cc(OC)c1 | 5 | 0 | 19 | 0 | u | 1
COc1ccc(/C=C2\SC(=S)N(CC3CCCO3)C2=O)cc1 (centres undefined) | 13 | 1 | -3 | 2 | 18 | 1
CC1CCC(C(C)C)C(OC(=O)Cn2c(-c3ccc(Br)cc3)[n+](C)c3ccccc32)C1 (centres undefined) | 45 | 4 | -104*! | -4 | u | 0
CCOc1ccc(N2CC(C(=O)Nc3ccc(S(=O)(=O)Nc4ncccn4)cc3)CC2=O)cc1 (centres undefined) | -7 | -1 | 9 | 32* | 2 | 0
CN1CCN(C2Cc3cc(F)ccc3Sc3ccc(Cl)cc32)CC1 (centres undefined) | 46 | 0 | -8 | x | -78* | x
O=C(O)c1ccc(NC(=S)NC(=O)c2cncc(Br)c2)cc1 | 4 | -1 | 3 | 34* | u | 1
Cc1ccc(C(=O)NC2CCS(=O)(=O)C2)cc1S(=O)(=O)N1CCCCCC1 (centres undefined) | 26 | 0 | 14 | 1 | -114* | 0
Cc1nc2ccc(S(=O)(=O)N(C)CC(=O)Nc3cccc(C(F)(F)F)c3)cc2s1 | -5 | 1 | x | -4 | x | -2
CCOC(=O)CCC(NC(=O)CCC(=O)NC(CCC(=O)OCC)C(=O)OCC)C(=O)OCC (centres undefined) | 2 | 1 | 2 | 31* | 21 | 1
CCOc1ccc(NC(=O)CN2CCN(CC(=O)Nc3ccc(F)cc3)CC2)cc1 | 2 | 0 | -92* | 7 | -89* | -1
CC1CN(C2CCCCC2)C(=S)N(c2ccccc2)C1=O (centres undefined) | 2 | 1 | 2 | x | 28 | x
O=C(Cn1ncc2c([nH]c3ccccc32)c1=O)NCC1CCN(Cc2ccc(F)cc2)CC1 | -18 | 2 | -22 | -6 | -98* | 0
CN(CCc1ccccc1)C(C(=O)Nc1ccc2c(c1)OCCO2)C1CC1 (centres undefined) | x | -1 | x | x | x | x
Nc1c(O)ccc2c1C(=O)c1ccccc1C2=O | 17 | 1 | 0 | 21 | 19 | 0
Cc1cc2c(c(=O)n1Cc1ccccc1)C1O[C@](c3ccsc3)(Cc3ccccc31)O2 | x | x | x | -2 | x | 3
O=c1oc2ccccc2cc1-c1nc2ccccc2o1 | 35 | 1 | -28 | 8 | 4 | -1
CCc1ccc(NC(=O)C(=O)NCCc2csc(-c3cccc(F)c3)n2)cc1 | -7 | 0 | x | 1 | x | 0
CCCCOc1ccc(/C=N/Nc2cc(N3CCOCC3)nc(C)n2)cc1 | 8 | 0 | 4 | -1 | -95* | 0
Cc1ccc(C)c(Nc2nc3c(S(=O)(=O)c4ccccc4)nnn3c3ccccc23)c1 | 14 | 3 | -2 | 4 | -72* | 0
O=C(/C=C/c1ccc(Cl)cc1)N(Cc1ccccc1)C1CCS(=O)(=O)C1 (centres undefined) | -7 | 3 | 0 | -1 | -75* | 1

Source: PubChem
